High-throughput results from PubChem.
Compounds with a hit are over-represented: about 2.9% of the library has one in this group of screens.
Nrf2 activator – qHTS of Nrf2 Activators; Potency, µM (doses to about 46.1 µM), actives largely listed as activators; AREc32 ARE-luciferase reporter (MCF7-derived line), luminescence, 24 h; 0.31% of 410,000 active; also: nearly all actives have a fitted effect of over 65% in size
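Nrf2 activation is followed as ARE-luciferase induction in the AREc32 line after one day of compound treatment; luminescence is read with Steady-Glo.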
A549 tox-1 – Nrf2 qHTS screen for inhibitors: counterscreen for cytotoxicity | AID 504648, 2011 | 0.16% of 390,000 active | A549 ARE-Fluc cells, CellTiter-Fluor viability, 18-24 h | Potency, µM (series often up to 46 µM), actives largely listed as inhibitors
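A549 ARE-Fluc cells in 5% FBS OPTI-MEM, 5000 cells/well, rested 2 h then exposed to compounds in concentration-response for 18-24 h at 37 °C. Viability by CellTiter-Fluor fluorescence (Ex 405/Em 525) after 30 min; luciferase luminescence (BugLite, 15 min, RT) read afterwards.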
Nrf2 inh – Nrf2 qHTS screen for inhibitors. A549 ARE-Fluc reporter, luciferase luminescence, 18-24 h. Potency, µM (doses to about 46 µM), actives largely listed as inhibitors. 2.1% of 360,000 active; also: nearly all actives have a fitted effect of over 60% in size
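A549 ARE_Fluc cells, 5000/well, 5% FBS OPTI-MEM; compounds in dose-response, 18-24 h at 37 °C/5% CO2; CellTiter-Fluor viability read (Ex 405/Em 525), then BugLite luciferase luminescence = Nrf2 activity.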
ATXN2 expr inh – Primary qHTS for Inhibitors of ATXN expression. HEK-293 ATXN2-luciferase reporter, luminescence, 24 h. Potency, µM (titrated, usually from 57 µM), actives largely listed as inhibitors. 0.72% of 360,000 active. AID 1745845, 2022; also: nearly all actives have a fitted effect of over 55% in size
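qHTS (up to 57 uM final) was run with 24 h compound exposure of reporter cells at 37 °C. Each well was multiplexed: SteadyGlo luminescence measured ATXN2-luciferase expression after a fluorogenic Gly-Phe-AFC viability readout (25 uM final).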
ATXN viability – Viability Counterscreen for Primary qHTS for Inhibitors of ATXN expression; Potency, µM (doses to about 56.7 µM), most hits filed as cytotoxic; 0.49% of 400,000 active; S2 cells (HEK-293 line with an ATXN2-luciferase reporter) viability, CellTiter-Fluor protease fluorescence, 24 h; AID 651635, 2014; also: nearly all actives have a fitted effect of over 40% in size
FLuc counter 3 – Nrf2 qHTS screen for inhibitors: Purified Fluc Biochemical Counterscreen for Hit Validation. Potency, µM (top dose mostly 57.5 µM), usual class: inhibitors. purified firefly luciferase, luminescence inhibition. 4% of 1,400 active. shares compounds with Nrf2 inh; also: nearly all actives have a fitted effect of over 65% in size
Target sequence (P08659 whole entry, looked up): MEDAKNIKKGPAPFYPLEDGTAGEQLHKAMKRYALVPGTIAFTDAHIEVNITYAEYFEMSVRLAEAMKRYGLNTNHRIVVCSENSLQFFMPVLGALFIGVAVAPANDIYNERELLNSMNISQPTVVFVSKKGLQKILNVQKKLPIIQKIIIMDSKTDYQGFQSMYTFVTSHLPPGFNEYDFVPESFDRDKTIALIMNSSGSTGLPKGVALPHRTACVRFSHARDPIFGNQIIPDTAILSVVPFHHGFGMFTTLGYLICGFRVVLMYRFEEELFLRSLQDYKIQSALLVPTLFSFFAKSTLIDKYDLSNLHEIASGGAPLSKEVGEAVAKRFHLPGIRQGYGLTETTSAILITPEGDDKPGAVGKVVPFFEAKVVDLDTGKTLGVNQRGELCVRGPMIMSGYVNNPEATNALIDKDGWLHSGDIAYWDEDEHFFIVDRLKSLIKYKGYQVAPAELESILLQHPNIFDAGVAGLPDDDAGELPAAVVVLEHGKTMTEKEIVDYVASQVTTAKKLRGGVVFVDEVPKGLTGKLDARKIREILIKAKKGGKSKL
A549 tox-2 – Nrf2 qHTS screen for inhibitors: A549 ARE-Fluc Cytotoxicity Counterscreen for Hit Validation | shares compounds with Nrf2 inh | A549 ARE-Fluc cells, cytotoxicity counterscreen | Potency, µM (top dose mostly 46.1 µM), actives largely listed as inhibitors | 2% of 1,400 active | AID 720523, 2013;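 also: cells exposed to compounds for 18 to 24 hours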
ARE-Fluc inh – Nrf2 qHTS screen for inhibitors: Nrf2 A549 ARE-Fluc Confirmation Assay for Hit Validation; AID 720524, 2013; shares compounds with Nrf2 inh; A549 ARE-firefly luciferase reporter, luminescence; Potency, µM (doses to about 46.1 µM), usual class: inhibitors; 74% of 1,400 active; also: nearly all actives have a fitted effect of over 65% in size
Large screens that a line does not name were inactive (follow-up assays come after a bar, where shown); ! = not active in a repeat. Calls follow the shape of the dose curve; as a rule, active = well fitted curve in the direction sought with a large enough effect; inconclusive = small, poorly fitted or top-dose-only effect, or another doubt; inactive = no such curve, though single readings can be large; an effect the other way counts as inactive or inconclusive.

CC1CC(C)C(=O)C(C(CC2CC(=O)NC(=O)C2)OC(=O)CC(=O)c2ccccc2)C1 (stereo not drawn)	A549 tox-1 inconclusive, Nrf2 inh 5.2µM, ATXN2 expr inh 3.5µM, ATXN viability inconclusive | FLuc counter 3 inactive | A549 tox-2 inactive | ARE-Fluc inh 0.21µM
COc1cc(C2CC(=O)Nc3cc4c(cc32)OCO4)cc(OC)c1O (stereo not drawn)	none
O=C(C1CCCN(S(=O)(=O)c2cccnc2)C1)N1CCN(c2ccccn2)CC1 (stereo not drawn)	Nrf2 inh inconclusive
CSc1nc2ccc(S(=O)(=O)Nc3c(C)n(C)n(-c4ccccc4)c3=O)cc2s1	Nrf2 inh inconclusive
CC1=Nc2cc(C(=O)NCCc3ccc(Cl)cc3)ccc2Sc2ccc(C)cc21	A549 tox-1 inconclusive, Nrf2 inh 5.2µM (no result: ATXN2 expr inh, ATXN viability) | FLuc counter 3 inactive | A549 tox-2 inactive | ARE-Fluc inh 21µM
COc1ccc(C(=O)N2CCC2(C)C(=O)O)cc1F (stereo not drawn)	none (no result: A549 tox-1, Nrf2 inh)
CCCNc1nc2c(c(=O)n(C)c(=O)n2C)n1CCC(C)C	Nrf2 inh 9.2µM | FLuc counter 3 inactive | A549 tox-2 inactive | ARE-Fluc inh inconclusive
Cc1sc2ncnc(NCC3COc4ccccc4O3)c2c1C (stereo not drawn)	Nrf2 inh inconclusive, ATXN2 expr inh inconclusive
C[C@@H]1CCCCCCCCC(=O)OCCN(C(=O)OC(C)(C)C)[C@H](C)CCCCCCCCC(=O)OCCN1C(=O)OC(C)(C)C	A549 tox-1 inconclusive, Nrf2 inh inconclusive
O=C(N/N=C/c1ccc([N+](=O)[O-])s1)c1ccccc1Br	A549 tox-1 inconclusive, Nrf2 inh 9.2µM, ATXN2 expr inh inconclusive, ATXN viability inconclusive | FLuc counter 3 inconclusive | A549 tox-2 inactive | ARE-Fluc inh 5.8µM
FC(F)Oc1ccc(NC(=S)NCc2ccccc2)cc1	none
CCN(CC)S(=O)(=O)c1cc(NC(=O)c2ccc(-n3cncn3)c([N+](=O)[O-])c2)ccc1C	A549 tox-1 inconclusive, Nrf2 inh 4.1µM | FLuc counter 3 inactive | A549 tox-2 inactive | ARE-Fluc inh 6.5µM
Cc1nc2ccc3nc(NC(=O)c4ccc5c(c4)OCCO5)sc3c2s1	none
CCN(CC(=O)NCc1ccc(F)cc1)C(=O)CCNS(=O)(=O)c1cccc(C)c1	none
COc1ccc(NC(=O)N2CCN(c3cccc(C(F)(F)F)c3)CC2)cc1OC	Nrf2 inh inconclusive
O=C(NN=C1CCCC1)c1ccc(O)cc1O	Nrf2 inh inconclusive
c1ccc(-c2csc3ncnc(NCC4COc5ccccc5O4)c23)cc1 (stereo not drawn)	Nrf2 inh 1.6µM, ATXN2 expr inh inconclusive, ATXN viability inconclusive | FLuc counter 3 inactive | A549 tox-2 inactive | ARE-Fluc inh 1.2µM
CCOC(=O)c1cc2c(=O)n3ccccc3nc2n(CCOC)c1=NC(=O)c1c(-c2c(F)cccc2Cl)noc1C	Nrf2 inh 6.5µM! | FLuc counter 3 inactive | A549 tox-2 inactive | ARE-Fluc inh inconclusive
COc1cccc(/C=C2\SC(=O)N(CCC(=O)NNC(=O)c3cccc(Cl)c3)C2=O)c1	none
O=C(CSc1ccccc1)Nc1cccc(S(=O)(=O)N2CCCC2)c1	none
COc1ccc(/C=N\Nc2ccccc2[N+](=O)[O-])c(C(=O)O)c1OC	A549 tox-1 inconclusive, ATXN viability inconclusive
O=C(Nc1ccc(F)cc1F)N1CCCN(c2ccc(C(F)(F)F)cn2)CC1	Nrf2 inh 6.5µM | FLuc counter 3 inactive | A549 tox-2 inactive | ARE-Fluc inh 8.2µM
NS(=O)(=O)c1cccc(NC(=O)c2cc3ccccc3o2)c1	none
COc1ccccc1Nc1nc2ccccc2[nH]1	ATXN viability inconclusive (no result: Nrf2 inh)
N#Cc1nc(N2CCCC2)nc(N2CCCC2)n1	Nrf2 inh 5.2µM | FLuc counter 3 inactive | A549 tox-2 inactive | ARE-Fluc inh 13µM
CCCNc1nc2c(c(=O)n(C)c(=O)n2C)n1Cc1cccc(C)c1	Nrf2 inh 6.5µM | FLuc counter 3 inactive | A549 tox-2 inactive | ARE-Fluc inh 10µM
Cc1ccc2c(c1)c(/C=C/c1cc[n+](C)cc1)c(C)n2C	A549 tox-1 inconclusive, Nrf2 inh 3.7µM (no result: ATXN2 expr inh) | FLuc counter 3 inactive | A549 tox-2 inconclusive | ARE-Fluc inh 6.5µM
Cc1cc(/C=C(\C#N)C(=O)Nc2ccc(Cl)cc2)c(C)n1-c1ccc(N2CCOCC2)c([N+](=O)[O-])c1	Nrf2 inh 5.2µM, ATXN viability inconclusive | FLuc counter 3 inactive | A549 tox-2 inactive | ARE-Fluc inh 4.6µM
O=C(CNc1cc(S(=O)(=O)N2CCCC2)ccc1OCC(F)(F)F)Nc1ccc(SC(F)F)cc1	A549 tox-1 inconclusive, Nrf2 inh 5.17µM, ATXN2 expr inh inconclusive, ATXN viability inconclusive | FLuc counter 3 inactive | A549 tox-2 inactive | ARE-Fluc inh inconclusive
COc1ccc(/C=C2\SC(=O)N(CCCC(=O)Nc3cc(Cl)ccc3C(=O)O)C2=O)cc1	Nrf2 inh 0.73µM | FLuc counter 3 12µM | A549 tox-2 inactive | ARE-Fluc inh 1.5µM
COc1ccc2cc3c(N)nn(C(=O)c4ccccc4Cl)c3nc2c1	Nrf2 inh 9.2µM, ATXN viability inconclusive | FLuc counter 3 inactive | A549 tox-2 inactive | ARE-Fluc inh inconclusive
COc1ccc(Nc2nc(-c3cccs3)nc3ccccc23)cc1S(=O)(=O)N1CCOCC1	A549 tox-1 inconclusive, Nrf2 inh 9.2µM | FLuc counter 3 inactive | A549 tox-2 inconclusive | ARE-Fluc inh inconclusive
CN(Cc1cnc2nc(N)nc(N)c2n1)c1ccc(C(=O)NC(CCC(=O)O)C(=O)O)cc1 (stereo not drawn)	Nrf2 inh 0.291µM, ATXN2 expr inh inconclusive | FLuc counter 3 inactive | A549 tox-2 inactive | ARE-Fluc inh 1.46µM
N#Cc1c(N2CCCCC2)nc(N)c2c(N)nc3c(c12)CC(CCl)O3 (stereo not drawn)	none (no result: ATXN viability)
COc1ccc(NS(=O)(=O)c2cccc(NC(=O)c3ccc(S(=O)(=O)N4CCCCCC4)cc3)c2)cc1	A549 tox-1 inconclusive, Nrf2 inh 5.8µM, ATXN2 expr inh inconclusive, ATXN viability inconclusive | FLuc counter 3 inactive | A549 tox-2 inactive | ARE-Fluc inh 5.8µM
C[C@]12C=CC(=O)C=C1CC[C@@H]1[C@@H]2[C@@H](O)C[C@@]2(C)[C@H]1CC[C@]2(O)C(=O)COC(=O)CCC(=O)O	Nrf2 inh 0.046µM, ATXN viability inconclusive | FLuc counter 3 inactive | A549 tox-2 inactive | ARE-Fluc inh 0.23µM
